Shown are actives, neighbours in structure and some others; about 2.3% of the full set was active somewhere.
BCLXL inh – inhibitors of human Bcl-xL, primary screen, biochemical, fluorescence polarization, HTS | inhibition, % at 10.9 µM | GST-Bcl-xL / FITC-Bim BH3 peptide fluorescence polarization | AID 2129, 2009 | Bcl-2-like protein 1 (Homo sapiens), Q07817 | 0.7% of 320,000 active;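 active = inhibition above the mean of all tested compounds plus 3 SD, cutoff set per campaign, cut at about 30% in these data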;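 also: 0% = DMSO wells and 100% = unlabeled Bim-BH3 peptide competitor; inhibitors lower millipolarization by displacing the labeled peptide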
MCL1-BIM inh – inhibitors of MCL1 binding to BIM-BH3, primary screen, biochemical, fluorescence polarization; 0.68% of 320,000 active; GST-MCL1 / FITC-Bim-BH3 fluorescence polarization; inhibition, % at 10.9 µM; Induced myeloid leukemia cell differentiation protein Mcl-1 (Homo sapiens), Q07820;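 active = inhibition above the mean inhibition of all tested compounds plus 3 SD, set per campaign, cut at about 40% in these data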;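 also: 0% = DMSO wells and 100% = unlabeled Bim-BH3 peptide control; higher means more loss of mP so more displacement of Bim peptide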
GLD-1 RNA inh – GLD-1/TGE RNA complex disruptors, primary screen, biochemical, fluorescence polarization. Female germline-specific tumor suppressor gld-1 (Caenorhabditis elegans), Q17339. purified GLD-1 + fluorescein TGE RNA. inhibition, % at 5.96 µM. 0.44% of 320,000 active;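 active = percent inhibition above a per-plate cutoff, the plate mean of test compounds plus 3 SD, cut at about 30% in these data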;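 also: 0% = DMSO wells with GLD-1 and probe and 100% = wells lacking GLD-1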
Target sequence (Q17339 whole entry, looked up): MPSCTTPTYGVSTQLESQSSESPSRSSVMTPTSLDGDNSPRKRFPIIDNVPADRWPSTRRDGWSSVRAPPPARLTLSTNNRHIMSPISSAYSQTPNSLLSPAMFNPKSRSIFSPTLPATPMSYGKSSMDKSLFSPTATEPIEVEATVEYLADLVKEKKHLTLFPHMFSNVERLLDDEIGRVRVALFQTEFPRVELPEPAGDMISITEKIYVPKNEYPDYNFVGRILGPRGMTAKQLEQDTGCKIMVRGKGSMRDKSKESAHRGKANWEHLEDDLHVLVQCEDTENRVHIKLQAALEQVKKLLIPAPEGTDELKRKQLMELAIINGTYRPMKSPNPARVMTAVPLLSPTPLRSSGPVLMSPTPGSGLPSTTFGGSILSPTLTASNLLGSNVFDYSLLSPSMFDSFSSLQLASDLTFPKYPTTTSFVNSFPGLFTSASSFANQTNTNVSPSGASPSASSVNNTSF
Mcl1 Noxa PPI – Mcl-1/Noxa binding inhibitors, primary screen, biochemical, TR-FRET, 1536-well; Induced myeloid leukemia cell differentiation protein Mcl-1 (Homo sapiens), Q07820; TR-FRET Mcl-1/Noxa peptide binding, 2 h; inhibition, % at 21.7 µM; 1.5% of 220,000 active; AID 1022, 2008;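 active = compounds that cut the protein-peptide binding signal by more than 50% relative to plate controls in a single-dose test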;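 also: His-tagged Mcl-1 with rhodamine Noxa BH3 peptide and terbium anti-His antibody; 0% = Mcl-1 plus Noxa peptide wells and 100% = peptide-only wells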
Mcl1 Bid PPI – Mcl-1/Bid binding inhibitors, primary screen, biochemical, TR-FRET, 1536-well; Induced myeloid leukemia cell differentiation protein Mcl-1 (Homo sapiens), Q07820; TR-FRET Mcl-1/Bid-Dy647 peptide binding; inhibition, % at 21.7 µM; 0.97% of 220,000 active; AID 1021, 2008;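 active = compounds that cut the binding signal by more than half at the single screening dose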;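 also: His-tagged Mcl-1 with europium anti-His antibody binding Bid BH3 peptide; 0% = Mcl-1 plus peptide wells and 100% = peptide-only wells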
Mcl-1 Bim block – inhibitors of Bim peptide binding to Mcl-1, primary screen, biochemical, bead-based flow cytometry, multiplex; Induced myeloid leukemia cell differentiation protein Mcl-1 (Homo sapiens), Q07820; Bim peptide-Mcl-1 binding; inhibition, % at 10 µM; 0.1% of 190,000 active; AID 1009, 2008; in the data active = inhibition above about 40%;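 also: 0% = no compound tracer wells and 100% = peptide blocker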
Starred values were filed as active, the others as inactive; / = no result shown.

SMILES	BCLXL inh	MCL1-BIM inh	GLD-1 RNA inh	Mcl1 Noxa PPI	Mcl1 Bid PPI	Mcl-1 Bim block
CC(=O)Oc1ccccc1C(=O)Nc1ccccc1C(=O)N1CCCCC1	4	2	-3	/	/	/
CCOC(=O)N1CCC(N2CCCC(CO)(Cc3cccc(OC)c3)C2)CC1 (stereo not drawn)	4	10	-1	-3	-25	-2
Cc1ccc2cc3c(N)c(C(=O)N4CCOCC4)sc3nc2c1	4	5	-5	22	-55	-3
O=C1NN(c2ccccc2)C(=O)/C1=C\c1ccc2c(c1)OCO2	9	6	8	/	/	/
Oc1ccc(N=Nc2nc(-c3ccccc3)c(-c3ccccc3)[nH]2)cc1	-8	-20	84*	-14	-52	-4
Cc1cc(Cl)ccc1OCc1cn2cccnc2n1	6	6	9	5	1	0
COc1ccc(C2/C(=C(/O)c3ccccc3)C(=O)C(=O)N2C)cc1OC (stereo not drawn)	2	14	7	/	/	/
COc1cc(/C=C(/C#N)c2nc(-c3cc4ccccc4oc3=O)cs2)cc([N+](=O)[O-])c1O	/	/	/	98*	97*	/
CCOC(=O)CNc1c(-c2ccccc2)nc2ccc(Cl)cn12	2	0	13	18	-15	2
CC(CC1C(C#N)=C(N)OC2=C1C(=O)CCC2)c1ccccc1 (stereo not drawn)	0	-5	-2	12	60*	-1
O=S(=O)(c1ccc(OC(F)(F)F)cc1)N1CCCC(N2CCOCC2)C1 (stereo not drawn)	6	8	-1	/	/	/
Cc1ccc(C(=O)OCC(=O)Nc2ccc(N(C)C)cc2)cc1NC(=O)c1ccco1	5	-6	-3	79*	-50	0
O=S(=O)(Nc1cc(Sc2ncn[nH]2)c(O)c2ccccc12)c1ccccc1	/	/	/	83*	18	4
CC1CN(Cc2cc(=O)oc3cc(O)c(Cl)cc23)CC(C)O1 (stereo not drawn)	5	8	1	/	/	/
CCOc1ccc(C(=O)Nc2ccc(N3CCCC3)cc2)cc1	-3	0	0	63*	9	1
COc1ccc(C(=O)NC(=S)Nc2ccc(N3CCCC3)cc2)cc1	4	12	6	17	-31	0
COc1ccc(/C=C(\NC(=O)c2ccco2)C(=O)N2CCCCC2)cc1	5	3	3	/	/	/
CCN(c1ccc(NC(=O)COC(=O)CCc2cc(OC)c(OC)c(OC)c2)cc1)C(C)C	/	/	/	59*	-11	-6
COc1ccccc1-n1c(SCc2cc(=O)oc3cc(O)ccc23)nc2ccccc2c1=O	8	2	2	67*	-71	-1
O=C(Nc1ccc2nc(-c3ccc4nc[nH]c4c3)[nH]c2c1)c1cccs1	8	9	4	79*	-6	21
CCCN(CCC)CCNC(=O)C1CC(=O)N(c2ccc(OC)cc2)C1c1ccc(OC)cc1 (stereo not drawn)	10	3	1	10	60*	0
CC1C2(C)OC(=N)C(C#N)(C(C)O2)C1(C#N)C#N (stereo not drawn)	52*	48*	25	19	-51	/
Cc1ccc(C(=O)NNC(=O)c2ccc3ncccc3c2)cc1	/	/	/	-4	-9	50*
Cc1cccc(C(=O)NCC(=O)NC(C)c2ccc(-n3ccnc3)cc2)c1 (stereo not drawn)	0	-1	5	/	/	/
COc1cc(N2CCCC2)c(OC)cc1/C=C(/C#N)c1cccc(F)c1	-33	-94	-51	80*	-21	-22
N#Cc1cc(Cl)c(NCC2CCCO2)cc1C#N (stereo not drawn)	-1	3	13	/	/	/
O=C(NCc1ccc(F)cc1)C1CCCN(C(=O)NCc2ccccc2)C1 (stereo not drawn)	5	9	6	/	/	/
Oc1ccc(-c2nc3ccccc3s2)c(O)c1	-3	6	6	37	4	/
CC(=O)N1CCN(S(=O)(=O)c2cccc(C(=O)NCc3ccc(F)cc3)c2)CC1	/	/	4	/	/	/
O=C1S/C(=C/c2ccc(N3CCOCC3)o2)C(=O)N1Cc1ccc(F)cc1	-72	-117	-114	35	12	0

Source: PubChem (several laboratories)
